# Measurements reported in article PMC7862700, “An all-to-all approach to the identification of sequence-specific readers for epigenetic DNA modifications on cytosine”.
# Legend:
# Experiment in all cases: DAPPL (digital affinity profiling via proximity ligation, sequencing); 10 mM Tris-HCl pH 7.5, 50 mM NaCl, 1 mM DTT, 4% glycerol, room temperature, 30 min; GST-TFs on glutathione beads, 16-mer random dsDNA library, 0.1% formaldehyde crosslink after washing; high values mean tight binding
# [1] = target: T1, FEV (Homo sapiens, UniProt Q99581 1-238); conditions: protein: recombinant; tags: N-terminal GST; dsDNA, one strand shown
# T1 sequence: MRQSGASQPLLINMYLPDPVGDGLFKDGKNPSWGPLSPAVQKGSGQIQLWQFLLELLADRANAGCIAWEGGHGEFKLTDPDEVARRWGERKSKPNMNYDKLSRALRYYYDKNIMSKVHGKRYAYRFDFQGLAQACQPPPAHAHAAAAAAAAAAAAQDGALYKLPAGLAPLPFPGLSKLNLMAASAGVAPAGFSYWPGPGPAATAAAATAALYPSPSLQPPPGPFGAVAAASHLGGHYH
# Method in brief: (§1)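 Pools were built from human transcription factors expressed in yeast as GST fusions, captured on glutathione beads and DNA-barcoded, along with a tag-only sample. Incubation with 200 nmole of a 16-mer random double-stranded DNA library lasted 30 min at room temperature in Tris/NaCl/DTT/glycerol buffer, and was followed by washing, 0.1% formaldehyde crosslinking, proximity ligation, PCR amplification and Illumina NextSeq500 sequencing. Binding signal is the quotient of each hexamer's read frequency for a factor and its frequency for the tag-only sample.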
# [2] = target: ETV5 (Homo sapiens, UniProt P41161 1-510); conditions: protein: recombinant; tags: N-terminal GST; dsDNA, one strand shown
# Method in brief: as §1
# [3] = target: HSF1 (Homo sapiens, UniProt Q00613 1-529); conditions: protein: recombinant; tags: N-terminal GST; chain copies: 3; dsDNA, one strand shown
# Method in brief: as §1
# [4] = target: T2, SPIC (Homo sapiens, UniProt Q8N5J4 1-248); conditions: protein: recombinant; tags: N-terminal GST; dsDNA, one strand shown
# T2 sequence: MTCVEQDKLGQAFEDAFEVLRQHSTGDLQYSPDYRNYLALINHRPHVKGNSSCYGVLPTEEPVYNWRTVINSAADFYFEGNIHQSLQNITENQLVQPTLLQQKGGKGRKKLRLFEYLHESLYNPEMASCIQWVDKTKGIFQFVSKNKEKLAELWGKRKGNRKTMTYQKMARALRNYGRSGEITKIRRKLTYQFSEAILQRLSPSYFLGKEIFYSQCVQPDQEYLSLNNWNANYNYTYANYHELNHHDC
# Method in brief: as §1
# [5] = target: ELF4 (Homo sapiens, UniProt Q99607 1-663); conditions: protein: recombinant; tags: N-terminal GST; dsDNA, one strand shown
# Method in brief: as §1
# [6] = target: T3, ELK4 (Homo sapiens, UniProt P28324-2 1-405); conditions: protein: recombinant; tags: N-terminal GST; dsDNA, one strand shown
# T3 sequence: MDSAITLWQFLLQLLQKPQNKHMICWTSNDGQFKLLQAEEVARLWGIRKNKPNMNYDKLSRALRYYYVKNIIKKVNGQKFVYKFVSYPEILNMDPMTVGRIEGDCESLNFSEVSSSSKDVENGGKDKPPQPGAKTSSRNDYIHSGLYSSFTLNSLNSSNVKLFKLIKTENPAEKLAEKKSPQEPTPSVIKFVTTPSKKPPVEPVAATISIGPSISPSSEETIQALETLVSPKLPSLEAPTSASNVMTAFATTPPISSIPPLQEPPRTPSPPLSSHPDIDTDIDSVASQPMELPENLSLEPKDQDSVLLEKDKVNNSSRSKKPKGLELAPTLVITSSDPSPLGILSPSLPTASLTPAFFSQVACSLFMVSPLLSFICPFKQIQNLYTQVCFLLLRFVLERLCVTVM
# Method in brief: as §1
# [7] = target: T4, ETV2 (Homo sapiens, UniProt O00321 1-342); conditions: protein: recombinant; tags: N-terminal GST; dsDNA, one strand shown
# T4 sequence: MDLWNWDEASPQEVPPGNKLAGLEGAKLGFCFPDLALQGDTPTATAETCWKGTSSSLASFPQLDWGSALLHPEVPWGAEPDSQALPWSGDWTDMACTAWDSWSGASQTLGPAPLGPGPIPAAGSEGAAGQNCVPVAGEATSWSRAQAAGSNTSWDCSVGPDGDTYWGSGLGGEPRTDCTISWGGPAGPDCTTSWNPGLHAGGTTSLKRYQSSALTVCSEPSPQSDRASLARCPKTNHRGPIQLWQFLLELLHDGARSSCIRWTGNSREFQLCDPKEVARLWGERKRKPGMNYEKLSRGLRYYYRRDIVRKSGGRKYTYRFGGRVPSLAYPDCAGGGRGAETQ
# Method in brief: as §1
# [8] = target: T5, ELF3 (Homo sapiens, UniProt P78545 1-371); conditions: protein: recombinant; tags: N-terminal GST; dsDNA, one strand shown
# T5 sequence: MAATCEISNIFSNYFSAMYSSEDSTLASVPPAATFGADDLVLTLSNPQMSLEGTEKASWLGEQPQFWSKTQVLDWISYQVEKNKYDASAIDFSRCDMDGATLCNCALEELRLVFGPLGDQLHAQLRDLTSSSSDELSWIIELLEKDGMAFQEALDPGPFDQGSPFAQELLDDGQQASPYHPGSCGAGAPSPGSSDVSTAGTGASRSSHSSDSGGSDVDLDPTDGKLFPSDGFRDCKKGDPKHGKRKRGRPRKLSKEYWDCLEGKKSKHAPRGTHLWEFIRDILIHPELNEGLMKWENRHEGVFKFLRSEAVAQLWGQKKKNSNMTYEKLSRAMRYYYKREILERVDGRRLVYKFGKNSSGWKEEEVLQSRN
# Method in brief: as §1
# [9] = target: CRX (Homo sapiens, UniProt O43186 1-299); conditions: protein: recombinant; tags: N-terminal GST; dsDNA, one strand shown
# Method in brief: as §1
# [10] = target: ETV1 (Homo sapiens, UniProt P50549 1-477); conditions: protein: recombinant; tags: N-terminal GST; dsDNA, one strand shown
# Method in brief: as §1
# [11] = target: T6, ERF (Homo sapiens, UniProt P50548 1-548); conditions: protein: recombinant; tags: N-terminal GST; dsDNA, one strand shown
# T6 sequence: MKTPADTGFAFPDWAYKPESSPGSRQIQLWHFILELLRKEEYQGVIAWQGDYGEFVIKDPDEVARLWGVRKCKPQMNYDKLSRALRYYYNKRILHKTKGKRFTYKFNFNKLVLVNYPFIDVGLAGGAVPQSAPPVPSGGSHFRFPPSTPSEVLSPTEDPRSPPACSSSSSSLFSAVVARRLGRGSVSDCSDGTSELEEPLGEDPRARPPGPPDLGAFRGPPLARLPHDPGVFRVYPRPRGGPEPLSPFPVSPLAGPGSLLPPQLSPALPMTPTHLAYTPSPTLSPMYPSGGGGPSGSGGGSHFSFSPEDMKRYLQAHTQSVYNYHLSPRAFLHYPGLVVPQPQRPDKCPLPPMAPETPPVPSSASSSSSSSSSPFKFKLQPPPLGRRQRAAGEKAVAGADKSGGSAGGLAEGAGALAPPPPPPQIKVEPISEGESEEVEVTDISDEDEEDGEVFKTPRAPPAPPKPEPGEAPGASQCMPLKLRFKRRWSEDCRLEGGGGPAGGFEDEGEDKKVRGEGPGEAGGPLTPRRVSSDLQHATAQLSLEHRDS
# Method in brief: as §1
# [12] = target: T7, ETV3L (Homo sapiens, UniProt Q6ZN32 1-361); conditions: protein: recombinant; tags: N-terminal GST; dsDNA, one strand shown
# T7 sequence: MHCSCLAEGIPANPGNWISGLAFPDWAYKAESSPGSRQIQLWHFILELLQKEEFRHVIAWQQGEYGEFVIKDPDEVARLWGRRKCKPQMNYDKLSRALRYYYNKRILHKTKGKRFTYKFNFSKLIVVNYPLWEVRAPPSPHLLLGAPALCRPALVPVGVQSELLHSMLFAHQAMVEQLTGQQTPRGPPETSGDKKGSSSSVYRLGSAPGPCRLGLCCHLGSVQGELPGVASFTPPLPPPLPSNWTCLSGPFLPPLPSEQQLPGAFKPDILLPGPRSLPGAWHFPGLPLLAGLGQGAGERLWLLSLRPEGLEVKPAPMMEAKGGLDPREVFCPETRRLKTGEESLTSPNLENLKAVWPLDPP
# Method in brief: as §1
# [13] = target: T8, ETS2 (Homo sapiens, UniProt P15036 1-469); conditions: protein: recombinant; tags: N-terminal GST; dsDNA, one strand shown
# T8 sequence: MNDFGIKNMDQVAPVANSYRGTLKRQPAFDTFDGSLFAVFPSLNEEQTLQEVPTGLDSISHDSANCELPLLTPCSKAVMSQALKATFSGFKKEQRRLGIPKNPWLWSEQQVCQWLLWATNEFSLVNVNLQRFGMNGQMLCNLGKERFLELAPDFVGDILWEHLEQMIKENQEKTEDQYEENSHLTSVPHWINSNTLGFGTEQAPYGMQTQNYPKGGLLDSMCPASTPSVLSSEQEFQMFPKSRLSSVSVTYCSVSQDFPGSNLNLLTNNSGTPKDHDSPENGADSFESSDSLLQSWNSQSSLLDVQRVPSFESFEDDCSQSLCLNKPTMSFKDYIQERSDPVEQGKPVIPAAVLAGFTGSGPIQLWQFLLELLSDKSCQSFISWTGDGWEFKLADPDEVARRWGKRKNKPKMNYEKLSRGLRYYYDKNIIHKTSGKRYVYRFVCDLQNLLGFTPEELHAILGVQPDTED
# Method in brief: as §1
# [14] = target: T9, SPDEF (Homo sapiens, UniProt O95238 1-335); conditions: protein: recombinant; tags: N-terminal GST; dsDNA, one strand shown
# T9 sequence: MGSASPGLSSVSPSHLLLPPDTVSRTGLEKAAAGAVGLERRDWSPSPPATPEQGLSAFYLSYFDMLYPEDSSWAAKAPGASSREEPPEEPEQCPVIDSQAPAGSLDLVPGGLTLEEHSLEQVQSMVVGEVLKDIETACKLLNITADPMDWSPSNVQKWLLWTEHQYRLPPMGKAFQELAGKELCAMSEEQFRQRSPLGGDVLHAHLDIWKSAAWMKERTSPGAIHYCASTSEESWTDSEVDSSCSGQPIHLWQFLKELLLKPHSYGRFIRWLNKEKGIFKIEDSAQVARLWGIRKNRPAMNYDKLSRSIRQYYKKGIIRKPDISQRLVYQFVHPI
# Method in brief: as §1
# [15] = target: T10, ETV7 (Homo sapiens, UniProt Q9Y603 1-341); conditions: protein: recombinant; tags: N-terminal GST; dsDNA, one strand shown
# T10 sequence: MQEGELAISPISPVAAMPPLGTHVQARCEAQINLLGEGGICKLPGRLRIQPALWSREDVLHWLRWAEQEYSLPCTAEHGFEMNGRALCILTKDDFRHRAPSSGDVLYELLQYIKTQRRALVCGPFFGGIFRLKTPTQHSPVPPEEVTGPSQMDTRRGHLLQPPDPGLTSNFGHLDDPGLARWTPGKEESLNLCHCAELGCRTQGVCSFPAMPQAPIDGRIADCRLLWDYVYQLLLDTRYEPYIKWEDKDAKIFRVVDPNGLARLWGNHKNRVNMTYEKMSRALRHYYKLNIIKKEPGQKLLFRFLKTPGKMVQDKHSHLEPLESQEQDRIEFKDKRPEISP
# Method in brief: as §1
# [16] = target: T11, ELF5 (Homo sapiens, UniProt Q9UKW6-2 1-255); conditions: protein: recombinant; tags: N-terminal GST; dsDNA, one strand shown
# T11 sequence: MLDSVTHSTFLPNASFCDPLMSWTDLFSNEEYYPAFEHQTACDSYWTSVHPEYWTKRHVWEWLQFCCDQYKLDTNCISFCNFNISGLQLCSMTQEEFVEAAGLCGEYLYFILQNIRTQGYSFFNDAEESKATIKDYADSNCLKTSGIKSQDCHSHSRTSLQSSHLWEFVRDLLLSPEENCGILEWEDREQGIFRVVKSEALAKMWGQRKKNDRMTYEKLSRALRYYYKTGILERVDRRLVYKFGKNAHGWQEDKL
# Method in brief: as §1
# [17] = target: T12, ETV3 (Homo sapiens, UniProt P41162-2 1-143); conditions: protein: recombinant; tags: N-terminal GST; dsDNA, one strand shown
# T12 sequence: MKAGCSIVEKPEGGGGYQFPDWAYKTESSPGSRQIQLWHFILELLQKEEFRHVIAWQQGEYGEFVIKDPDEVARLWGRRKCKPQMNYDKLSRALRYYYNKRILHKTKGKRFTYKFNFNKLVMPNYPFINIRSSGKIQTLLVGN
# Method in brief: as §1
# [18] = target: ETV6 (Homo sapiens, UniProt P41212 1-452); conditions: protein: recombinant; tags: N-terminal GST; dsDNA, one strand shown
# Method in brief: as §1
# Sequence of HSF1 (Q00613 whole entry): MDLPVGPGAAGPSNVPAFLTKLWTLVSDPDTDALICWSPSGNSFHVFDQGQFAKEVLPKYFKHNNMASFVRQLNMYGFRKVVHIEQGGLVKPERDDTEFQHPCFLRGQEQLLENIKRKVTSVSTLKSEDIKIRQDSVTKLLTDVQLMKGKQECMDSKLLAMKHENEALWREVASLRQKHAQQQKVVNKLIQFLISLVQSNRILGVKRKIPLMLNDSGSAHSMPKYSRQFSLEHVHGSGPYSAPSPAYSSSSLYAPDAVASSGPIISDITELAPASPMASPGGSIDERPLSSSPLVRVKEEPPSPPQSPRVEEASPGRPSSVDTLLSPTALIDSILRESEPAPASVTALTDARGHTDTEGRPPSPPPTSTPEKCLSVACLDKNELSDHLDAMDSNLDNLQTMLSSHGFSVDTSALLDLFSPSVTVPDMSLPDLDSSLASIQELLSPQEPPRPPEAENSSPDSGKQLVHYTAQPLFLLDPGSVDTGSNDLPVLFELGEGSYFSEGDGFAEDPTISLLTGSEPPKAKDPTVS
# Sequence of ELF4 (Q99607 whole entry): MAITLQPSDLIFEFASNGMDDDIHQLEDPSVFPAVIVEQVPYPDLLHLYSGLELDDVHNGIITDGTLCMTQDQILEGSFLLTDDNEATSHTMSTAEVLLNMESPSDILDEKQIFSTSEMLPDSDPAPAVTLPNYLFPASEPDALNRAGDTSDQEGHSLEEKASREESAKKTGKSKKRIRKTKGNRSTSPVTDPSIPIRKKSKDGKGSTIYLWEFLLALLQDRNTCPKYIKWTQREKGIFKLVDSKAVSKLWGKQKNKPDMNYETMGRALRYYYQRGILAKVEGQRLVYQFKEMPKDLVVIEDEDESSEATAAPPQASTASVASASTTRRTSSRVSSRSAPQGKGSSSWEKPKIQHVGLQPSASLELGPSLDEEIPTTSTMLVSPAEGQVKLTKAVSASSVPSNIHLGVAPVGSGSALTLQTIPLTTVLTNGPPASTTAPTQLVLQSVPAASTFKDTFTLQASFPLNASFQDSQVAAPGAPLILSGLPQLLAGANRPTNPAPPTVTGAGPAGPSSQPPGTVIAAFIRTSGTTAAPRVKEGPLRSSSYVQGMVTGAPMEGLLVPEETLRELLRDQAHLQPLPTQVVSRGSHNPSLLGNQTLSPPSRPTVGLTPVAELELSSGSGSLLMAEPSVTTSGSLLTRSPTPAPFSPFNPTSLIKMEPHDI
# Sequence of ETV6 (P41212 whole entry): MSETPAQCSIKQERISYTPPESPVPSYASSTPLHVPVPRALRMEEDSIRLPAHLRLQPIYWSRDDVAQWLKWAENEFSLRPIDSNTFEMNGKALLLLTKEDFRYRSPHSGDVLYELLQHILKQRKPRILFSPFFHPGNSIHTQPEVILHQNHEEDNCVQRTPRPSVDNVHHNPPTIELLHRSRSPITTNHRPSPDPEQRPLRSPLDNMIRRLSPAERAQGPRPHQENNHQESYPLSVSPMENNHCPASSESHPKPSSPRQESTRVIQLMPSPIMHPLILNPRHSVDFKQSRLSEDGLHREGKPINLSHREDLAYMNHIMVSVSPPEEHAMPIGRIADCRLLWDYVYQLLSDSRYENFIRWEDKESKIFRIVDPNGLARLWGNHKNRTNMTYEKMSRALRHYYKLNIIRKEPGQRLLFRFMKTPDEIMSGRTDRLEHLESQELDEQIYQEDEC
# Sequence of ETV1 (P50549 whole entry): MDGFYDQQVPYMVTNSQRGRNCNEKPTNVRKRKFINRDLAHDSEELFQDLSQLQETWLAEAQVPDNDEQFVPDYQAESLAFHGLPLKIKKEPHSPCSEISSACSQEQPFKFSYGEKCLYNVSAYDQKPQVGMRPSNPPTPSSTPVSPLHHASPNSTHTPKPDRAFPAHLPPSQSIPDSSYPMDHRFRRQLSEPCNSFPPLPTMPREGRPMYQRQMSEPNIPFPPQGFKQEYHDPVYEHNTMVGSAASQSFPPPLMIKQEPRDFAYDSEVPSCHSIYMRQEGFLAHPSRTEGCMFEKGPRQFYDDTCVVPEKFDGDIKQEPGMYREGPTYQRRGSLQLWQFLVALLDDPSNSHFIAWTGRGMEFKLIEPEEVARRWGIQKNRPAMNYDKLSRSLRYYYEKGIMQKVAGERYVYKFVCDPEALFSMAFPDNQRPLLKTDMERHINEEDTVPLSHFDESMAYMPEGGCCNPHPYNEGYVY
# Sequence of CRX (O43186 whole entry): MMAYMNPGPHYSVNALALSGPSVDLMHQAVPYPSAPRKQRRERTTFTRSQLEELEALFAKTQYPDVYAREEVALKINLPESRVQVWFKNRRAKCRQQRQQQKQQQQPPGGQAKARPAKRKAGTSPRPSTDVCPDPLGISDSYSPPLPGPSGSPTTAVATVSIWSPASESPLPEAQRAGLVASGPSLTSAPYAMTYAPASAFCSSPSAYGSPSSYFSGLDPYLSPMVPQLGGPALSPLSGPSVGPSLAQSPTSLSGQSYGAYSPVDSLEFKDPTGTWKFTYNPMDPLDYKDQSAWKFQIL
# Sequence of ETV5 (P41161 whole entry): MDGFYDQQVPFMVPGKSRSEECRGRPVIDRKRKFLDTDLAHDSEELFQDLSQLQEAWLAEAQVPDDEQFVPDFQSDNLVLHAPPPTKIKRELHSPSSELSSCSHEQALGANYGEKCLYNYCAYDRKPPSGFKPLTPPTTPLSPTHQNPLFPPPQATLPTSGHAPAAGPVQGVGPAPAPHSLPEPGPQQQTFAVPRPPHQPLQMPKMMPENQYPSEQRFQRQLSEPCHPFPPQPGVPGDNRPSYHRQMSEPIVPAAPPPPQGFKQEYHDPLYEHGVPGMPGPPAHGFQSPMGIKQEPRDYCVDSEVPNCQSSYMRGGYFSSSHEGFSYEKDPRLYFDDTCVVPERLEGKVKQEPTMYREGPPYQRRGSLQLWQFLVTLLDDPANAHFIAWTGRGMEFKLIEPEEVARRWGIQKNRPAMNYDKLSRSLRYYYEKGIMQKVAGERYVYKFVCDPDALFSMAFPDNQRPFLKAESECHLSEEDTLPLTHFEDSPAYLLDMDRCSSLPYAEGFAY
sequence,measurement,setting,value
TAACGC,binding signal,[1],"1.19 fold enrichment (6-mer frequency, TF over GST control)"
same,binding signal,[2],"1.22 fold enrichment (6-mer frequency, TF over GST control)"
same,binding signal,[3],"1.28 fold enrichment (6-mer frequency, TF over GST control)"
same,binding signal,[4],"1.05 fold enrichment (6-mer frequency, TF over GST control)"
same,binding signal,[5],"1.15 fold enrichment (6-mer frequency, TF over GST control)"
same,binding signal,[6],"1.17 fold enrichment (6-mer frequency, TF over GST control)"
same,binding signal,[7],"1.13 fold enrichment (6-mer frequency, TF over GST control)"
same,binding signal,[8],"1.17 fold enrichment (6-mer frequency, TF over GST control)"
same,binding signal,[9],"1.63 fold enrichment (6-mer frequency, TF over GST control)"
same,binding signal,[10],"1.12 fold enrichment (6-mer frequency, TF over GST control)"
same,binding signal,[11],"1.06 fold enrichment (6-mer frequency, TF over GST control)"
same,binding signal,[12],"1.18 fold enrichment (6-mer frequency, TF over GST control)"
same,binding signal,[13],"1.15 fold enrichment (6-mer frequency, TF over GST control)"
same,binding signal,[14],"1.15 fold enrichment (6-mer frequency, TF over GST control)"
same,binding signal,[15],"1.01 fold enrichment (6-mer frequency, TF over GST control)"
same,binding signal,[16],"1.13 fold enrichment (6-mer frequency, TF over GST control)"
same,binding signal,[17],"1.2 fold enrichment (6-mer frequency, TF over GST control)"
same,binding signal,[18],"1.17 fold enrichment (6-mer frequency, TF over GST control)"
